This note sets out measurements from PubChem BioAssay.

The test system of the test is Fibrinogen (Alexa647-labelled). The test is described as follows: Alexa647-fibrinogen binding to printed small molecules – biochemical, small-molecule microarray, 635/667 nm fluorescence, artefact control for SMM control-protein annotation, profiling panel (AID 1131).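 Note: z-score merges 667 nm fluorescence with per-spot signal-to-noise over triplicate slides.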 The settings on record: fibrinogen-A647 binding fluorescence, higher = more signal.
The compound `C[C@@H]1ON(c2ccccc2)[C@H](c2ccccc2)[C@H]1C(=O)O` had a composite z-score of 0.722. For `C[C@]1(C(=O)O)c2ccccc2C(=O)N(Cc2cc(F)cc(C(F)(F)F)c2)[C@H]1c1ccc(CO)cc1`, the composite z-score is 0.955. `COCCOC(=O)N1C(=O)[C@@]2(c3cc(C#CCCO)ccc31)[C@H](c1ccccc1OCCO)N1[C@H](c3ccccc3)[C@H](c3ccccc3)OC(=O)[C@H]1[C@@H]2C(N)=O` showed a composite z-score of 0.996. As to `O=C1[C@H]2C=C(I)[C@H](C[C@@H]2OCCCCCCO)[C@@]12CO2`, the composite z-score is -0.312. As to `C=CCOC(=O)[C@@H]1[C@H]2C(=O)O[C@H](c3ccccc3)[C@H](c3ccccc3)N2[C@H](c2ccc(OCCOC(=O)[C@H]3C[C@H]4C(=O)N[C@@H](CCCCN(C)C)C(=O)N4[C@H]3c3ccc(O)cc3)cc2)[C@@]12C(=O)Nc1ccc(I)cc12`, the composite z-score was determined as 0.541. Consider `O=C(NCc1ccccc1)[C@@H]1c2ccccc2C(=O)N(Cc2cc(C(F)(F)F)cc(C(F)(F)F)c2)[C@H]1c1ccc(CO)cc1`, for which the composite z-score worked out at 0.638. On to `CCCC[C@H]1C[C@@H]1[C@@H]1N(C(C)=O)[C@H](c2cccc(OC)c2)CC12CC2`, for which the composite z-score turned out to be 0.832.

Turning to `CCOC(=O)C1=CCC(c2cc3ccccc3[nH]2)N(CCN2CC(C(=O)OCC)=CCC2c2cc3ccccc3[nH]2)C1` (stereo not given), the composite z-score is 0.974. The compound `C=C(CCCC)/C(=C/C[C@H](OC(C)=O)c1cccc(OCCO)c1)c1cnc2ccccc2c1` registered a composite z-score of -0.785. Under `CCCN1C(=O)[C@@]2(c3ccc([N+](=O)[O-])cc3)CC(=O)N(CC34CC5CC(CC(C5)C3)C4)[C@@H]2c2ccc(CO)cc21` stands -0.171; under `COc1ccc(C(O)C2C=CC3C(=O)N(c4ccccc4)C(=O)C3N2Nc2ccc(C#N)cc2)cc1OCc1ccccc1` (stereo not given), 0.506. `CC(C)NC(=O)[C@@]1(c2ccc([N+](=O)[O-])cc2)CC(=O)N(CC23CC4CC(CC(C4)C2)C3)[C@@H]1c1ccc(CO)cc1` registered a composite z-score of 0.948.

As to `CC1=C([C@H](O)CCc2ccccc2)[C@H](CO)n2c(=O)n(-c3ccccc3)c(=O)n2C1`, the composite z-score is -0.178.

Compound `O=C(NC1CC1)[C@@H]1c2ccccc2C(=O)N(Cc2cc(C(F)(F)F)cc(C(F)(F)F)c2)[C@H]1c1ccc(CO)cc1` yielded a composite z-score of 0.427.

`COC(=O)[C@@]1(Cc2ccccc2)N=C(c2ccc(OCCCO)cc2)O[C@H]1c1ccccc1CN=[N+]=[N-]`: the composite z-score was determined as 0.447.

Consider `O=C1c2ccccc2[C@@]2(Cc3ccccc3N(Cc3ccccc3)C2=O)[C@H](c2ccc(CO)cc2)N1Cc1ccccc1Cl`, for which the composite z-score was -1.2. With `CC(C)C[C@H]1NC(=O)C([C@@H](C)OCc2ccccc2)NC(=O)[C@@]23C(=O)N[C@@H](Cc4ccccc4)C2[C@H](C)[C@@]2(C)O[C@H]2C3/C=C/C/C=C\CNC1=O` (stereo not given in full) the figure was 0.504. For the compound `CC(C)=CCCC(C)=CC(O)C1C=CC2C(=O)NC(=O)C2N1Nc1ccc(Cl)cc1Cl` (stereo not given), the composite z-score amounted to 0.44. Consider `CCCCC(=C=CC[C@H](O)c1ccc(CO)o1)CCO`, for which the composite z-score is -0.884. With `CCOC(=O)C1=CC[C@@H](c2ccccc2)N(S(=O)(=O)c2ccc(C)cc2)[C@H]1c1ccccc1I`, the composite z-score was 0.995.

In the case of `[N-]=[N+]=Nc1ccccc1[C@@H]1OC(c2ccc(OCCCO)cc2)=N[C@]1(CCS(=O)(=O)c1ccccc1)C(=O)NCC(O)CO` (stereo not given in full), the composite z-score turned out to be 0.911. With `N#Cc1ccc(NN2C(C(O)C3CC=CCC3)C=CC3C(=O)N(c4ccccc4)C(=O)C32)cc1` (stereo not given) the figure was 1.02; with `CC(C)C[C@@H]1NC(=O)[C@@]23C(=O)N[C@@H](Cc4ccccc4)C2[C@H](C)[C@@]2(C)O[C@H]2C3/C=C/C/C=C\CNC(=O)CNC1=O` (stereo not given in full), 0.177. With `COc1ccc([Si](C)(C)[C@H]2[C@H](CC(=O)N3CCC[C@H]3CO)O[C@@]3(C(=O)N(Cc4ccc(N5CCCCC5=O)cc4)c4ccccc43)[C@@H]2C)cc1` the figure was 0.655. With `C=CCC(OC(C)=O)[C@@H]1[C@@H](N(Cc2cccc3ccccc23)C(=O)Cc2ccc(OC)cc2)c2cc(OCCCO)ccc2N1C(=O)c1ccc2ccccc2c1` (stereo not given in full) the figure was 0.475; with `NC(=O)NCC#Cc1ccc2c(c1)[C@]1(C(=O)N2)[C@H](c2ccc(OCCO)cc2)N2[C@H](c3ccccc3)[C@H](c3ccccc3)OC(=O)[C@H]2[C@@H]1C(=O)O`, 0.755; with `O=C1O[C@H](c2ccccc2)[C@H](c2ccccc2)N2[C@H]1[C@@H](C(=O)N1CCN(c3ncccn3)CC1)[C@]1(C(=O)Nc3ccc(C#CCCO)cc31)[C@H]2c1ccc(O)cc1`, 0.888.

In turn, `C=C(CCCC)/C(=C/C[C@H](OC(=O)c1ccncc1)c1cccc(OCCO)c1)c1cnc2ccccc2c1` yielded a composite z-score of 0.957. In turn, `O=C(N1CCOCC1)[C@@]1(Cc2ccccc2)COC(c2ccc(OCCCO)cc2)=N1` registered a composite z-score of 0.767. Consider `C=CCC(OC(C)=O)[C@@H]1[C@@H](N(Cc2ccc(-c3cccc(C(F)(F)F)c3)o2)C(=O)c2ccc(-c3ccccc3)cc2)c2cc(OCCCO)ccc2N1C(=O)c1ccc2ccccc2c1` (stereo not given in full), for which the composite z-score is -0.0951. The compound `[N-]=[N+]=NCc1ccccc1[C@@H]1OC(c2ccc(OCCCO)cc2)=N[C@]1(Cc1ccccc1N=[N+]=[N-])C(=O)NCC(O)CO` (stereo not given in full) displayed a composite z-score of 0.911.

Consider `CCCNC(=O)[C@@]1(c2ccc([N+](=O)[O-])cc2)CC(=O)N(C(C)C)[C@@H]1c1ccc(CO)cc1`, for which the composite z-score was -1.19. With `CC(C)N1C(=O)C[C@@](C(=O)NCCN2CCOCC2)(c2ccc([N+](=O)[O-])cc2)[C@H]1c1ccc(CO)cc1` the figure was -0.591; with `CCCC[C@H]1OB(O)C[C@H]2C1=C(COc1ccccc1)C[C@H]1C(=O)C=CC(=O)[C@H]12`, 0.951. `CC(C)[Si](C#CCCc1ccccc1)(O[C@H](c1ccccc1)c1cn(Cc2ccccc2)nn1)C(C)C` registered a composite z-score of 0.642.
